Inhibition data for 32 compounds are collected here from ChEMBL document CHEMBL3433997, “St. Jude Leishmania screening dataset” (2016).

Each structure is given as a SMILES string.

Holding throughout (assay type): functional
Assay [1] deals with Solute carrier family 2, facilitated glucose transporter member 1 (Homo sapiens) (UniProt P11166). Description: ST_JUDE_LEISH: Cytotoxicity at 2uM final concentration against transgenic Leishmania Mexicana promastigotes LmGLUT1 that are glucose transport deficient and complemented with the human glucose transporter GLUT1. Activity is measured by DNA content using SYBR green in vitro.

The target of assay [2] is Hexose transporter 1 (Plasmodium falciparum) (UniProt O97467). Description: ST_JUDE_LEISH: Cytotoxicity at 2uM final concentration against transgenic Leishmania Mexicana promastigotes LmPfHT that are glucose transport deficient and complemented with the Plasmodium falciparum hexose transporter. Activity is measured by DNA content using SYBR green in vitro.
Assay [3] concerns the target Glucose transporter (Leishmania mexicana) (UniProt O61059). Description: ST_JUDE_LEISH: Cytotoxicity at 2uM final concentration against transgenic Leishmania Mexicana promastigotes LmGT2 that are glucose transport deficient and complemented with the L. Mexicana glucose transporter 2. Activity is measured by DNA content using SYBR green in vitro.

Solute carrier family 2, facilitated glucose transporter member 1 (Homo sapiens), sequence (P11166 whole entry): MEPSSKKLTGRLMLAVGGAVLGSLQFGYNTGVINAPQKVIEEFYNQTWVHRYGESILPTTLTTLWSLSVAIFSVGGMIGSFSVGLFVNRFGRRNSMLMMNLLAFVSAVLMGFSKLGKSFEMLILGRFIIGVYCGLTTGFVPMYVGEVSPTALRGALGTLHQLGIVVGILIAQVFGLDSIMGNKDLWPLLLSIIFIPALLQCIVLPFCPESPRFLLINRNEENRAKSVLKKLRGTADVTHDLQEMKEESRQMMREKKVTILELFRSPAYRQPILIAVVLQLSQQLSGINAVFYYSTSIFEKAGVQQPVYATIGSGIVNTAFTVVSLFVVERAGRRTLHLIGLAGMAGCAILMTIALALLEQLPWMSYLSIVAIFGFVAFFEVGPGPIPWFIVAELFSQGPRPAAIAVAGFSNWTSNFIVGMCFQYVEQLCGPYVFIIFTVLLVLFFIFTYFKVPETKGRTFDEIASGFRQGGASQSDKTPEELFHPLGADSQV

On to `Cc1ccc(CNC(=O)[C@H](CC(C)C)Nc2cc(C)nc(NCc3ccccc3C)n2)cc1`, for which the inhibition (usually the change of the read-out against control, counted positive when it falls) in assay [1] was determined as 4.3%; in assay [2], 4.62%; in assay [3], 3.14%.

With `CCOc1ccc(-c2nonc2NC(=O)c2ccc(OC)cc2)cc1OCC`, the inhibition in assay [1] is -1.17%; in assay [2] it was 4.75%; in assay [3], -0.16%.

`NC(=O)c1ccsc1NC(=O)CNC(c1ccc(F)cc1)c1cccs1` (stereo unspecified): the inhibition in assay [1] came out at 2.48%; in assay [2], 2.01%; in assay [3] it was 2.8%.

In the case of `Cc1nc(N)nc(N)c1Oc1cccc(Cl)c1`, the values for the inhibition in assay [1], in assay [2] and in assay [3] were 3.72%, 0.81% and 0.35%, respectively.

In the case of `Cc1cccc2nc(-c3cccc(-c4cccc(NC(=O)c5cnccc5C(F)(F)F)c4)c3)[nH]c12`, the inhibition in assay [1] was 3.64%; in assay [2], 0.6%; in assay [3], -3.32%.

As to `Nc1c2c(nc3ccc(NC(=O)CCCc4ccccc4)cc13)CCCC2`, the results for the inhibition in assay [1], in assay [2] and in assay [3] were 1.07%, 1.78% and 0.12%, respectively.

Turning to `COc1ccc(CCN(C)CCOc2ccc(NC(=O)c3cc(SC)cc4c(=O)c5ccccc5[nH]c34)cc2)cc1OC`, the inhibition in assay [1] came to 4.06%; in assay [2], 3.15%; in assay [3] it was 2.82%.

Take `Cc1cc2c(cc1C(F)(F)F)N(C(=O)Nc1cccc(C(=O)NC3CCN(Cc4ccccc4)CC3)c1)CC2`: the inhibition in assay [1] worked out at 2.13%; in assay [2], 3.38%; in assay [3], 3.16%.

`COc1ccc(CCNC(=O)c2cnc3c(c2)nc(-c2c[nH]c(-c4ccccc4)n2)n3CCc2c[nH]cn2)cc1`: the inhibition in assay [1] is 1%; in assay [2] it was -1.24%; in assay [3], 2.62%.

As for `CC[C@@H]([C@@H](Cc1cc2ccccc2s1)C(=O)N[C@@H](CCCCNC(=O)OCc1ccccc1)C(=O)Nc1ccccn1)N(O)C=O`, the inhibition is 5.52% in assay [1], 4.31% in assay [2] and 3.75% in assay [3].

In the case of `CCCCCCN1CCCN(Cc2ccc(C(=O)Nc3ccc(C(C)(C)C)cc3)cc2)CC1`, the results for the inhibition in assay [1], in assay [2] and in assay [3] were 4.82%, 1.84% and 5.5%, respectively.

With `Cc1nc2ccc3nc(NC(=O)c4ccno4)sc3c2s1`, the inhibition was 1.74% in assay [1], 1.13% in assay [2] and -1.31% in assay [3].

In the case of `Cc1ccc(CNC(=O)[C@H](CCCN)Nc2cc(C)nc(Nc3ccccc3)n2)cc1`, the inhibition in assay [1] came to 6.17%; in assay [2] it was 5.71%; in assay [3] it was 7.78%.

Consider `Cn1c2c(c3ccccc31)CN(CCC1(c3ccc(Cl)c(Cl)c3)CN(C(=O)c3ccccc3)CCO1)CC2` (stereo unspecified), for which the values for the inhibition in assay [1], in assay [2] and in assay [3] were 2.15%, 1.72% and 2.38%, respectively.

Consider `COc1ccc2nccc([C@@H](O)CN3CCC(NCc4cc5ccccc5cn4)CC3)c2n1`, for which the values for the inhibition in assay [1], in assay [2] and in assay [3] were 12.2%, 17.3% and 7.09%, respectively.

For the compound `O=C(/C=C/c1c(Cl)cccc1Cl)NC1CCC(CN2CCC(c3c[nH]c4ccncc34)CC2)CC1` (stereo unspecified), the figures for the inhibition in assay [1], in assay [2] and in assay [3] were 5.27%, 5.98% and 4.84%, respectively.

On to `COc1ccc2nccc([C@@H](O)CN3CCC(NC(=O)/C=C/c4ccnc5ccccc45)CC3)c2c1`, for which the inhibition in assay [1] was -1.7%; in assay [2] it was -1.62%; in assay [3], -2.64%.

Turning to `CC1CNC(c2cccc(NC(=O)Nc3cccc(C4=NC(C)CN4)c3)c2)=N1` (stereo unspecified), the inhibition in assay [1] was 6.32%; in assay [2] it was 8.33%; in assay [3], 6.15%.

Take `COc1ccc(OC)c(CC2c3ccc(Br)c(O)c3CCN2C)c1` (stereo unspecified): the inhibition in assay [1] is 1.36%; in assay [2], 1.41%; in assay [3], 2.33%.

Consider `c1ccc(Cn2nnnc2-c2cccc(Nc3ccnc4cc(-c5nccs5)ccc34)c2)cc1`, for which the inhibition in assay [1] is 1.8%; in assay [2] it was 2.17%; in assay [3], 1.96%.

Take `CCCC/C=C(\Cl)c1ccc(O)c2c1C[C@H]1C[C@H]3[C@H](N(C)C)C(O)=C(C(N)=O)C(=O)[C@@]3(O)C(O)=C1C2=O`: the results for the inhibition in assay [1], in assay [2] and in assay [3] were -0.21%, -1.57% and 0.16%, respectively.

As for `CCOc1cc(C(=O)NCCN2CCCCC2)ccc1-c1nc2cc(Cl)ccc2[nH]1`, the inhibition in assay [1] is 1.06%; in assay [2] it was 1.42%; in assay [3], 2.06%.

With `CCCCCOc1ccc(C(=NC)N(CCCCC)CCCCC)c2ccccc12`, the inhibition was found to be 5.37% in assay [1], 10.9% in assay [2] and 7.32% in assay [3].

On to `CCOc1ccc(C(=O)N2CCOC(CCN3CCC(c4ccccc4)CC3)(c3ccc(Cl)c(Cl)c3)C2)cc1` (stereo unspecified), for which the inhibition amounted to 3.91% in assay [1], 3.91% in assay [2] and 4.6% in assay [3].

Turning to `CN(c1ccc(NC(=O)c2cccc(F)c2)cc1)C1CCCN(Cc2cccc(O)c2)C1` (stereo unspecified), the inhibition in assay [1] was -0.85%; in assay [2], -2.67%; in assay [3] it was -0.73%.

`C=CCOC(=O)N1CCC(CNCc2cccc(-c3cccc(-c4nc5ccccc5[nH]4)c3)c2)C1` (stereo unspecified): the results for the inhibition in assay [1], in assay [2] and in assay [3] were -1.85%, 5.8% and 0.62%, respectively.

As to `O=C(NCCN1CCOCC1)c1csc(C2CCCN(C(=O)c3ccc(O)c(-c4cc(Cl)cc(Cl)c4)c3)C2)n1` (stereo unspecified), the results for the inhibition in assay [1], in assay [2] and in assay [3] were 8.92%, 1.79% and 1.85%, respectively.

For `CC(Oc1ccc(Cl)cc1)C(=O)Nc1cc(C(F)(F)F)ccc1-n1cncn1` (stereo unspecified), the inhibition in assay [1] was 2.69%; in assay [2], 3.5%; in assay [3] it was 3.88%.

Consider `Cc1cc2[nH]c(-c3ccc(C(=O)NCCCN4CCN(c5cccc(Cl)c5)CC4)cc3)nc2cc1Cl`, for which the inhibition in assay [1] is 1.69%; in assay [2], 3.45%; in assay [3], -1.01%.

Consider `COc1cccc(NC(=O)Nc2ccc(Nc3nc(C)cc(N(C)C)n3)cc2)c1`, for which the inhibition in assay [1] was 2.46%; in assay [2] it was 1.22%; in assay [3], -4.92%.

On to `Cc1ccccc1C1CCN(C2CCC(NC(=O)/C=C/c3cccc(C(F)(F)F)c3)CC2)CC1` (stereo unspecified), for which the inhibition in assay [1] turned out to be 1.86%; in assay [2] it was 0.37%; in assay [3] it was 2.39%.

For the compound `Cc1ccc(Cn2ncc(N3CC(C)NC(C)C3)c(Cl)c2=O)cc1NC(=O)Nc1ccc(-c2ccccc2)cc1` (stereo unspecified), the inhibition amounted to 14.6% in assay [1], 13.9% in assay [2] and 13.6% in assay [3].
